This passage reports growth results from PubChem BioAssay (NCI).

This is part of a sample that, as a whole, favours compounds with a hit. Of some 83,000 tested, about 20% had one in any assay.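 Single-dose data. Exposure time 48 hours. Values below 10 considered active.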 A number with no mark means an inactive call. Active and inactive are the calls of the source.

Assay in all cases: NCI-60 one-dose screen, 48 h (100 = growth as untreated, 0 = no growth, -100 = all killed)
Conditions in all cases: 10 µM unless noted

Test [1] concerns HCT-15 colon.
The subject of test [2] is HT29 colon.
Test [3] has as its system SNB-75 CNS.
Test [4] has as its system SNB-19 CNS.
In test [5] the test system is U251 CNS.
In test [6] the test system is PC-3 prostate.
Test [7] has as its system SK-MEL-5 melanoma.
Test [8] has as its system UACC-62 melanoma.
The subject of test [9] is LOX IMVI melanoma.
For test [10], the system named is SK-MEL-28 melanoma.

In the case of `CN(C)c1ccc(-c2cc(-c3ccc(Nc4nc(Nc5ccc(Cl)cc5)nc(Nc5ccc(Cl)cc5)n4)cc3)no2)cc1`, the growth in [1] was 39%; in test [2] it was 33.9%; in test [3], 19.6%; in [4], 65.7%; in test [5] it was 27.4%; in test [6] it was 6.65% (active). In addition, the growth is 34.5% in [7], 66.2% in test [8], 29% in test [9] and 31.3% in test [10].

For the molecule `Cn1cc(-c2csc(-c3ccccc3)n2)c2cccnc21`, the growth in test [1] is -40.3% [100 µM] (active); in test [2], -67.5% [100 µM] (active); in test [3], -15.9% [100 µM] (active); in [4], -50.2% [100 µM] (active); in test [5], -33.8% [100 µM] (active); in test [6], -16.9% [100 µM] (active). Moreover, the growth was -83.2% [100 µM] (active) in test [7], -62.7% [100 µM] (active) in test [8], -54.3% [100 µM] (active) in test [9] and -57.4% [100 µM] (active) in [10].

For `CN(Cc1cnc2nc(N)nc(N)c2n1)c1ccc(C(=O)N[C@@H](CCc2nn[nH]n2)c2nn[nH]n2)cc1`, the growth in test [1] is 25.2%; in test [2] it was 27%; in [3], 76.6%; in [4], 53.4%; in test [5], 50.6%; in test [6], 32.6%. The growth in test [7] is 41.2%; in test [8] it was 21.5%; in test [9], 16.1%; in test [10], 103%.

As for `CCCc1cc2c(=O)c(C(=O)OC)c[nH]c2cc1N(CC)CC`, the growth in test [1] was 95.9%; in [2], 110%; in [3] it was 104%; in test [4] it was 99.1%; in test [5], 104%; in test [6] it was 79.6%. Further, the growth in test [7] is 91.5%; in test [8], 83%; in test [9], 108%; in test [10] it was 112%.

`COc1ccc(/C=N\NC(=O)c2cc(-c3ccc(Br)cc3)n(-c3ccc(S(N)(=O)=O)cc3)n2)cc1`: the growth in test [1] was 33.3%; in [2], 36.7%; in test [3], -27.8% (active); in [4], 57.3%; in test [5], 51.3%; in test [6] it was 51.2%. The growth was 42% in test [7], 32.3% in [8], 45.4% in test [9] and 47.4% in [10].

In the case of `Cc1nn(-c2ccccc2)c2nc3c(c(-c4ccc(Cl)cc4)c12)CNC1(CCSCC1)N3`, the growth in test [1] was 101%; in test [2], 101%; in [3] it was 78.6%; in test [4], 106%; in test [5] it was 95.8%; in test [6], 87%. Also, the growth in test [7] was 99.1%; in test [8] it was 102%; in test [9] it was 97.7%; in [10], 104%.

Consider `COc1cccc(/C=C/C(=O)c2c(C)nc3ccccc3c2/C=C/c2ccc(C)cc2)c1OC`, for which the growth in test [1] was 19%; in [2], 29.7%; in [3] it was 42.4%; in test [4], 70.2%; in test [5], 55.3%; in test [6], 43.4%. Moreover, the growth in test [7] was 66%; in [8] it was 43.6%; in test [9] it was 39%; in test [10], 40.9%.

With `O=C(Nc1cccc(Oc2nnc(Cl)c3ccccc23)c1)Nc1ccc(Cl)c(C(F)(F)F)c1`, the growth in test [1] was -64% (active); in test [2] it was -75.9% (active); in [3], -59.3% (active); in [4], -5.9% (active); in [5] it was -75.4% (active); in test [6] it was -38.1% (active). Moreover, the growth in test [7] is -98.8% (active); in test [8], -82.5% (active); in [9], -93.2% (active); in test [10], -62.5% (active).

For `CC1=C([Se]CC(OC(=O)CC[Se]c2ccccc2)C(=O)NCCCCCC(=O)OCc2ccccc2)C(=O)c2ccccc2C1=O` (stereo not given), the growth was 50.1% in test [1]; 41.2% in [2]; 56.2% in test [3]; 31% in test [4]; 12.7% in test [5]; 30.7% in test [6]. Moreover, the growth in test [7] is -24.9% (active); in test [8], 41.6%; in test [9], 10.3%; in test [10] it was 21.7%.

On to `Cc1cc(C(=O)c2ccccc2)c(C)c2c1[nH]c1ccc(Cl)cc12`, for which the growth in test [1] is 7.78% (active); in test [2] it was 5.31% (active); in test [3], -10.1% (active); in test [4], 52.3%; in [5] it was 20.8%; in test [6], 23.8%. Further, the growth in test [7] was 2.39% (active); in [8], 54.9%; in test [9], 10.2%; in test [10], 59.1%.

As for `Cc1ccc(S(=O)(=O)n2cc(CNc3ccc(N4CCOCC4=O)cc3)c3ccccc32)cc1`, the growth in test [1] is 74.7%; in [2], 89.1%; in test [3] it was 73.4%; in [4], 97.7%; in [5], 95.1%; in test [6] it was 89.6%. Also, the growth in [7] is 93%; in [8], 78.2%; in test [9], 87.2%; in test [10], 101%.

Regarding `Cc1ccc2nc3ccccc3c(NCc3ccccc3)c2c1`, the growth was 18% in test [1]; 11.6% in test [2]; 65% in [3]; 31.8% in test [4]; 37% in [5]; 29.7% in test [6]. Besides, the growth in test [7] was 58.8%; in test [8], 56.4%; in test [9], 9.08% (active); in test [10], 78%.

As to `CC1(C)CC(=O)C2=C(C1)N(c1ccc(OC(F)(F)F)cc1)C(N)=C(C#N)C2c1ccc(Cl)cc1` (stereo not given), the growth in [1] is 97.1%; in [2], 87.2%; in [3], 52.6%; in [4], 57.4%; in [5], 56.2%; in test [6], 76.8%. Further, the growth in [7] was 93.8%; in test [8], 85.5%; in test [9], 86%; in test [10] it was 96.2%.
